# From the supplement of paper PMC8728848
# Only a selection was taken, and the strongest signals are over-represented in it overall.
# B1: TIM1 (protein)
# chain: ADGIQSVKVGGEAGPSVTLPCHYSGAVTSMCWNRGSCSLFTCQNGIVWTNGTHVTYRKDTRYKLLGDLSRRDVSLTIENTAVSDSGVYCCRVEHRGWFNDMKITVSLEIVPPHHHHHH
# Key:
# Assay in all cases: glycan array binding signal (z-score within array); higher = stronger binding
# Settings in all cases: glycan notation: IUPAC condensed, linker removed
# GalNAc(b1-3)GlcNAc = biological target: GalNAc(b1-3)GlcNAc
# Outline: (§1)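 Glycan array binding is given as a within-array Z-score, which can be read as non-binding when negative. The arrays, 3228 of them, came from the Consortium for Functional Glycomics database and were retained only where the protein sequence was available. Z-scores were averaged across arrays of the same protein sequence at different concentrations or buffers and across linkers.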
# GalNAc6S(b1-4)GlcNAc = biological target: GalNAc6S(b1-4)GlcNAc
# Outline: as §1
# Glc(a1-6)Glc(a1-6)Glc = biological target: Glc(a1-6)Glc(a1-6)Glc
# Outline: as §1
# [1] = biological target: GlcNAc(a1-4)Gal(b1-4)GalNAc
# Outline: as §1
# [2] = biological target: GlcNAc(a1-4)Gal(b1-4)GlcNAc(b1-3)Gal(b1-4)GlcNAc
# Outline: as §1
# [3] = biological target: GlcNAc(a1-4)Gal(b1-4)GlcNAc(b1-3)Gal(b1-4)[Fuc(a1-3)]GlcNAc(b1-3)Gal(b1-4)[Fuc(a1-3)]GlcNAc
# Outline: as §1
# [4] = biological target: GlcNAc(b1-3)Gal(b1-4)GlcNAc(b1-2)[GlcNAc(b1-3)Gal(b1-4)GlcNAc(b1-6)]Man(a1-6)[GlcNAc(b1-3)Gal(b1-4)GlcNAc(b1-2)Man(a1-3)]Man(b1-4)GlcNAc(b1-4)GlcNAc
# Outline: as §1
# [5] = biological target: GlcNAc(b1-3)Gal(b1-4)GlcNAc(b1-3)Gal(b1-4)GlcNAc(b1-2)Man(a1-3)[GlcNAc(b1-3)Gal(b1-4)GlcNAc(b1-3)Gal(b1-4)GlcNAc(b1-2)Man(a1-6)]Man(b1-4)GlcNAc(b1-4)GlcNAc
# Outline: as §1
# [6] = biological target: GlcNAc(b1-3)Gal(b1-4)GlcNAc(b1-3)Gal(b1-4)GlcNAc(b1-2)[GlcNAc(b1-3)Gal(b1-4)GlcNAc(b1-3)Gal(b1-4)GlcNAc(b1-6)]Man(a1-6)[GlcNAc(b1-3)Gal(b1-4)GlcNAc(b1-3)Gal(b1-4)GlcNAc(b1-2)Man(a1-3)]Man(b1-4)GlcNAc(b1-4)[Fuc(a1-6)]GlcNAc
# Outline: as §1
# [7] = biological target: GlcNAc(b1-3)Gal(b1-4)GlcNAc(b1-3)Gal(b1-4)GlcNAc(b1-3)Gal(b1-4)GlcNAc(b1-2)[GlcNAc(b1-3)Gal(b1-4)GlcNAc(b1-3)Gal(b1-4)GlcNAc(b1-3)Gal(b1-4)GlcNAc(b1-6)]Man(a1-6)[GlcNAc(b1-3)Gal(b1-4)GlcNAc(b1-3)Gal(b1-4)GlcNAc(b1-3)Gal(b1-4)GlcNAc(b1-2)Man(a1-3)]Man(b1-4)GlcNAc(b1-4)[Fuc(a1-6)]GlcNAc
# Outline: as §1
# [8] = biological target: GlcNAc6S(b1-3)Gal(b1-4)GlcNAc
# Outline: as §1
# Kdn(a2-3)Gal(b1-3)GalNAc = biological target: Kdn(a2-3)Gal(b1-3)GalNAc
# Outline: as §1
# [9] = biological target: Man(a1-2)Man(a1-3)[Man(a1-2)Man(a1-6)]Man
# Outline: as §1
# Neu5Ac(a2-3)Gal(b1-4)Glc = biological target: Neu5Ac(a2-3)Gal(b1-4)Glc
# Outline: as §1
# [10] = biological target: Neu5Ac(a2-3)Gal(b1-4)GlcNAc(b1-2)Man(a1-3)[Neu5Ac(a2-3)Gal(b1-4)GlcNAc(b1-2)Man(a1-6)]Man(b1-4)GlcNAc(b1-4)[Fuc(a1-6)]GlcNAc
# Outline: as §1
# [11] = biological target: Neu5Ac(a2-3)Gal(b1-4)GlcNAc(b1-2)[Neu5Ac(a2-3)Gal(b1-4)GlcNAc(b1-4)]Man(a1-3)[GlcNAc(b1-4)][Neu5Ac(a2-3)Gal(b1-4)GlcNAc(b1-2)[Neu5Ac(a2-3)Gal(b1-4)GlcNAc(b1-6)]Man(a1-6)]Man(b1-4)GlcNAc(b1-4)GlcNAc
# Outline: as §1
# [12] = biological target: Neu5Ac(a2-3)Gal(b1-4)GlcNAc(b1-3)Gal(b1-4)GlcNAc(b1-3)Gal(b1-4)GlcNAc(b1-2)Man(a1-3)[Neu5Ac(a2-3)Gal(b1-4)GlcNAc(b1-3)Gal(b1-4)GlcNAc(b1-3)Gal(b1-4)GlcNAc(b1-2)Man(a1-6)]GalNAc
# Outline: as §1
# [13] = biological target: Neu5Ac(a2-3)Gal(b1-4)GlcNAc(b1-6)GalNAc
# Outline: as §1
# [14] = biological target: Neu5Ac(a2-3)Gal(b1-4)GlcNAc6S
# Outline: as §1
# [15] = biological target: Neu5Ac(a2-3)Gal(b1-4)[Fuc(a1-3)]GlcNAc(b1-2)Man
# Outline: as §1
# [16] = biological target: Neu5Ac(a2-6)Gal(b1-4)GlcNAc(b1-3)Gal(b1-4)GlcNAc(b1-2)Man(a1-3)[Neu5Ac(a2-6)Gal(b1-4)GlcNAc(b1-3)Gal(b1-4)GlcNAc(b1-2)Man(a1-6)]GalNAc
# Outline: as §1
# [17] = biological target: Neu5Ac(a2-6)Gal(b1-4)GlcNAc(b1-3)Gal(b1-4)GlcNAc(b1-3)Gal(b1-4)GlcNAc(b1-2)Man(a1-3)[Neu5Ac(a2-6)Gal(b1-4)GlcNAc(b1-3)Gal(b1-4)GlcNAc(b1-3)Gal(b1-4)GlcNAc(b1-2)Man(a1-6)]GalNAc
# Outline: as §1
# [18] = biological target: Neu5Ac(a2-6)Gal(b1-4)GlcNAc(b1-6)[Gal(b1-3)]GalNAc
# Outline: as §1
# [19] = biological target: Neu5Ac(a2-8)Neu5Ac(a2-3)[GalNAc(b1-4)]Gal(b1-4)Glc
# Outline: as §1
# [20] = biological target: Neu5Ac(a2-8)Neu5Ac(a2-8)Neu5Ac(a2-3)Gal(b1-4)Glc
# Outline: as §1
# [21] = biological target: Neu5Gc(a2-8)Neu5Ac(a2-3)Gal(b1-4)GlcNAc
# Outline: as §1
binder,measurement,setting,value
B1,glycan array binding signal (z-score),GalNAc(b1-3)GlcNAc,-0.188
same,glycan array binding signal (z-score),GalNAc6S(b1-4)GlcNAc,-0.269
same,glycan array binding signal (z-score),Glc(a1-6)Glc(a1-6)Glc,-0.212
same,glycan array binding signal (z-score),[1],0.413
same,glycan array binding signal (z-score),[2],-0.125
same,glycan array binding signal (z-score),[3],2.32
same,glycan array binding signal (z-score),[4],1.97
same,glycan array binding signal (z-score),[5],5.59
same,glycan array binding signal (z-score),[6],1.97
same,glycan array binding signal (z-score),[7],1.02
same,glycan array binding signal (z-score),[8],-0.142
same,glycan array binding signal (z-score),Kdn(a2-3)Gal(b1-3)GalNAc,0.111
same,glycan array binding signal (z-score),[9],-0.292
same,glycan array binding signal (z-score),Neu5Ac(a2-3)Gal(b1-4)Glc,0.916
same,glycan array binding signal (z-score),[10],-0.132
same,glycan array binding signal (z-score),[11],-0.288
same,glycan array binding signal (z-score),[12],4.84
same,glycan array binding signal (z-score),[13],-0.189
same,glycan array binding signal (z-score),[14],-0.181
same,glycan array binding signal (z-score),[15],-0.204
same,glycan array binding signal (z-score),[16],1.3
same,glycan array binding signal (z-score),[17],5.74
same,glycan array binding signal (z-score),[18],-0.075
same,glycan array binding signal (z-score),[19],-0.183
same,glycan array binding signal (z-score),[20],-0.195
same,glycan array binding signal (z-score),[21],-0.137
